According to PubChem BioAssay (NCI):
Where “and” joins values, the source holds several entries; their conditions need not be identical. Equal entries are not always repeated. About 83,000 compounds went through this panel and 20% of them were active in at least one assay; those are over-represented in the sample as a whole.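 For each line, cells grew in 96-well plates with the test compound present at a single concentration for 48 hours.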 Calls of active or inactive are those of the source. The calls were made as follows: active = growth percent below 10; inactive = the rest.

Experiments:
Experiment in all cases: NCI-60 one-dose screen, 48 h (100 = growth as untreated, 0 = no growth, -100 = all killed)
SK-MEL-2 melanoma = conditions: 10 µM unless noted
EKVX NSCLC = conditions: 10 µM unless noted
SN12C renal = tested on: SN12C renal
UO-31 renal = conditions: 10 µM unless noted
TK-10 renal = tested on: TK-10 renal
ACHN renal = conditions: 10 µM unless noted
CAKI-1 renal = conditions: 10 µM unless noted
A498 renal = conditions: 10 µM unless noted
MOLT-4 leukemia = conditions: 10 µM unless noted
SR leukemia = conditions: 10 µM unless noted
RPMI-8226 leukemia = conditions: 10 µM unless noted
OVCAR-4 ovarian = conditions: 10 µM unless noted
SK-OV-3 ovarian = conditions: 10 µM unless noted
IGROV1 ovarian = conditions: 10 µM unless noted
OVCAR-3 ovarian = conditions: 10 µM unless noted
HS 578T breast = conditions: 10 µM unless noted
NCI/ADR-RES ovarian = conditions: 10 µM unless noted
OVCAR-8 ovarian = conditions: 10 µM unless noted
OVCAR-5 ovarian = conditions: 10 µM unless noted
CCRF-CEM leukemia = conditions: 10 µM unless noted

Measured: growth

C/C=C1\SC(=S)NC1=O
inactive: SK-MEL-2 melanoma 111% | EKVX NSCLC 95.1% | SN12C renal; 10 µM unless noted 101% | UO-31 renal 91.6% | TK-10 renal; 10 µM unless noted 98.4% | ACHN renal 106% | CAKI-1 renal 99.3% | A498 renal 108% | MOLT-4 leukemia 103% | SR leukemia 101% | RPMI-8226 leukemia 101% | OVCAR-4 ovarian 101% | SK-OV-3 ovarian 92.4% | IGROV1 ovarian 105% | OVCAR-3 ovarian 111% | HS 578T breast 104% | NCI/ADR-RES ovarian 107%

CC(C)(C)CC(C)(C)c1ccc(OCCSC(=N)N)cc1
inactive: SK-MEL-2 melanoma 96.4% | EKVX NSCLC 51.8% | SN12C renal; 10 µM unless noted 53.7% | UO-31 renal 37.2% | TK-10 renal; 10 µM unless noted 72.3% | ACHN renal 69.1% | CAKI-1 renal 71.3% | A498 renal 60.2% | OVCAR-8 ovarian 56.2% | OVCAR-5 ovarian 79.3% | SK-OV-3 ovarian 89.6% | IGROV1 ovarian 77.1% | OVCAR-3 ovarian 46.7% | HS 578T breast 91.4% | NCI/ADR-RES ovarian 71.7%
active: MOLT-4 leukemia 9.3% | SR leukemia -37.7% | RPMI-8226 leukemia 2.8%

O=C(Nc1cccc(Br)c1)Oc1ccc(Cl)c2cccnc12
active: EKVX NSCLC -18.3% [100 µM] | MOLT-4 leukemia 2% [100 µM] | RPMI-8226 leukemia 3.35% [100 µM] | OVCAR-4 ovarian 3.81% [100 µM] | OVCAR-3 ovarian -48.7% [100 µM] | NCI/ADR-RES ovarian 6.36% [100 µM]
inactive: SK-MEL-2 melanoma 17% [100 µM] | SN12C renal; 10 µM unless noted 44.7% [100 µM] | UO-31 renal 13.9% [100 µM] | TK-10 renal; 10 µM unless noted 170% [100 µM] | ACHN renal 10.1% [100 µM] | CAKI-1 renal 47% [100 µM] | A498 renal 96.1% [100 µM] | CCRF-CEM leukemia 10.7% [100 µM] | OVCAR-5 ovarian 33.7% [100 µM] | IGROV1 ovarian 13.6% [100 µM]

O=C(Oc1cccc2cccnc12)c1ccccc1
inactive: SK-MEL-2 melanoma 110% and 96.7% | EKVX NSCLC 91% and 107% | SN12C renal; 10 µM unless noted 86% and 104% | UO-31 renal 78.6% and 82% | TK-10 renal; 10 µM unless noted 106% and 107% | ACHN renal 96.5% and 104% | CAKI-1 renal 89.7% | A498 renal 117% | CCRF-CEM leukemia 23.7% and 102% | MOLT-4 leukemia 80% | RPMI-8226 leukemia 83.3% and 113% | OVCAR-8 ovarian 84.9% and 98.6% | IGROV1 ovarian 113% | HS 578T breast 74.9% and 123% | NCI/ADR-RES ovarian 87% and 106%

Oc1c(Cl)c2ccccc2c2ccccc12
inactive: SK-MEL-2 melanoma 96.9% | EKVX NSCLC 117% | SN12C renal; 10 µM unless noted 98.5% | UO-31 renal 91.8% | TK-10 renal; 10 µM unless noted 84.8% | ACHN renal 100% | CAKI-1 renal 111% | A498 renal 122% | CCRF-CEM leukemia 112% | SR leukemia 99.2% | RPMI-8226 leukemia 102% | OVCAR-5 ovarian 129% | OVCAR-4 ovarian 98.1% | SK-OV-3 ovarian 111% | IGROV1 ovarian 117% | OVCAR-3 ovarian 107% | NCI/ADR-RES ovarian 67.6%

COc1cc(/C=C(/C)C[N+](=O)[O-])ccc1O
inactive: SK-MEL-2 melanoma 96.9% | EKVX NSCLC 109% | SN12C renal; 10 µM unless noted 86.3% | UO-31 renal 73.3% | TK-10 renal; 10 µM unless noted 87.4% | ACHN renal 95.9% | CAKI-1 renal 84.3% | CCRF-CEM leukemia 56.9% | MOLT-4 leukemia 80.6% | SR leukemia 34% | RPMI-8226 leukemia 64.3% | OVCAR-8 ovarian 94.7% | OVCAR-5 ovarian 110% | OVCAR-4 ovarian 104% | SK-OV-3 ovarian 103% | IGROV1 ovarian 44.1% | OVCAR-3 ovarian 85.4% | HS 578T breast 98.7% | NCI/ADR-RES ovarian 102%

O=C1c2cccnc2-c2nccc3c2c1nc1cc(Br)ccc13
active: UO-31 renal -80% and -93% | ACHN renal -72.9% and -92.1% | CAKI-1 renal -49.6% and -90.7% | A498 renal -52% and -78.4% | CCRF-CEM leukemia -26.3% and -4.46% | MOLT-4 leukemia -39.5% and -31% | RPMI-8226 leukemia -49.7% and -22.2% | OVCAR-4 ovarian -54.2% and -85.3% | IGROV1 ovarian -77.6% and -77.5% | HS 578T breast -74% and -32.9% | NCI/ADR-RES ovarian -50.7% and -38.1%
16.8% (inactive) and -59% (active): SK-MEL-2 melanoma
11.5% (inactive) and -70.9% (active): SN12C renal; 10 µM unless noted
32% (inactive) and -81.4% (active): EKVX NSCLC
44.5% (inactive) and -98.9% (active): TK-10 renal; 10 µM unless noted

CNc1ccc(N)cc1
inactive: SK-MEL-2 melanoma 120% | EKVX NSCLC 93.7% | SN12C renal; 10 µM unless noted 110% | UO-31 renal 98.2% | TK-10 renal; 10 µM unless noted 130% | ACHN renal 92.8% | CAKI-1 renal 91.4% | A498 renal 120% | CCRF-CEM leukemia 87.6% | MOLT-4 leukemia 97.6% | OVCAR-4 ovarian 89.6% | SK-OV-3 ovarian 114% | IGROV1 ovarian 101% | OVCAR-3 ovarian 112% | HS 578T breast 109% | NCI/ADR-RES ovarian 87.6%

CCOC(=O)c1c(C)[nH]c(CO)c1C
inactive: SK-MEL-2 melanoma 101% | EKVX NSCLC 79.1% | SN12C renal; 10 µM unless noted 95.2% | UO-31 renal 92.5% | TK-10 renal; 10 µM unless noted 106% | ACHN renal 107% | CAKI-1 renal 101% | A498 renal 107% | CCRF-CEM leukemia 98.2% | MOLT-4 leukemia 96.6% | RPMI-8226 leukemia 97.8% | OVCAR-5 ovarian 104% | OVCAR-4 ovarian 105% | SK-OV-3 ovarian 102% | IGROV1 ovarian 98% | HS 578T breast 109% | NCI/ADR-RES ovarian 105%

CCCCCCCCCCCCCCNCc1ccccc1
inactive: SK-MEL-2 melanoma 96.4% | SN12C renal; 10 µM unless noted 79% | UO-31 renal 62.4% | TK-10 renal; 10 µM unless noted 103% | ACHN renal 90.9% | CAKI-1 renal 82.2% | A498 renal 92.7% | CCRF-CEM leukemia 60.5% | MOLT-4 leukemia 56.4% | SR leukemia 11.8% | RPMI-8226 leukemia 34.5% | OVCAR-8 ovarian 87% | OVCAR-5 ovarian 105% | OVCAR-4 ovarian 80.3% | SK-OV-3 ovarian 97.8% | IGROV1 ovarian 97.7% | OVCAR-3 ovarian 91.4% | HS 578T breast 95% | NCI/ADR-RES ovarian 79.6%

Oc1c(Br)cc(Cl)cc1C(c1cc(Cl)cc(Br)c1O)C(Cl)(Cl)Cl
active: SK-MEL-2 melanoma -30.2% | CAKI-1 renal 1.81% | A498 renal -12.4% | NCI/ADR-RES ovarian 7.13%
inactive: EKVX NSCLC 15.7% | SN12C renal; 10 µM unless noted 10.8% | UO-31 renal 12.6% | TK-10 renal; 10 µM unless noted 24.5% | ACHN renal 10.5% | MOLT-4 leukemia 14.6% | OVCAR-8 ovarian 14.3% | SK-OV-3 ovarian 32.5% | IGROV1 ovarian 24.8% | OVCAR-3 ovarian 12.7% | HS 578T breast 21.2%

CCC(c1cccc(O)c1)C(CC)c1cccc(O)c1 (stereo not drawn)
inactive: SK-MEL-2 melanoma 71.8% | EKVX NSCLC 64.1% | SN12C renal; 10 µM unless noted 68.5% | UO-31 renal 64.1% | TK-10 renal; 10 µM unless noted 80% | ACHN renal 75.1% | CAKI-1 renal 66.4% | A498 renal 70.8% | CCRF-CEM leukemia 49.8% | MOLT-4 leukemia 33.7% | RPMI-8226 leukemia 31.6% | OVCAR-4 ovarian 67.6% | SK-OV-3 ovarian 76.5% | IGROV1 ovarian 72.4% | OVCAR-3 ovarian 77.3% | HS 578T breast 54.2% | NCI/ADR-RES ovarian 72.1%

COc1cc(NS(C)(=O)=O)ccc1Nc1c2ccccc2nc2ccccc12
active: TK-10 renal; 250 µM -95.2% and -100% | ACHN renal 2.39% [2.5 µM] | A498 renal -7.27% [2.5 µM] | CCRF-CEM leukemia 3.36% [2.5 µM] | MOLT-4 leukemia 1.03% [2.5 µM]
inactive: SK-MEL-2 melanoma 96.5% [2.5 µM] | SN12C renal; 2.5 µM 17.7% | UO-31 renal 34.3% [2.5 µM] | TK-10 renal; 2.5 µM 66.1% | CAKI-1 renal 16.3% [2.5 µM] | SR leukemia 19.4% [2.5 µM] | RPMI-8226 leukemia 11.3% [2.5 µM] | OVCAR-8 ovarian 28.8% and 23.2% and 27.8% | OVCAR-5 ovarian 46.8% [2.5 µM] | SK-OV-3 ovarian 32.5% [2.5 µM] | IGROV1 ovarian 48.6% [2.5 µM] | OVCAR-3 ovarian 58.7% [2.5 µM] | NCI/ADR-RES ovarian 70.2% [2.5 µM]
10.6% (inactive) [middle of 4 runs]: SN12C renal; 10 µM

O=C1NC(=O)/C(=C/C=C/c2ccccc2)S1
active: SK-MEL-2 melanoma -6.31% | ACHN renal 9.79% | IGROV1 ovarian -6.36%
inactive: EKVX NSCLC 62.5% | SN12C renal; 10 µM unless noted 50.6% | UO-31 renal 34.1% | TK-10 renal; 10 µM unless noted 91.8% | CAKI-1 renal 25.5% | A498 renal 69.7% | RPMI-8226 leukemia 38.8% | OVCAR-8 ovarian 43.1% | OVCAR-5 ovarian 92.5% | HS 578T breast 93.3% | NCI/ADR-RES ovarian 42.9%

CCCCCCCCCCCCCCCCOP(=O)([O-])OCC[N+](C)(C)C
active: TK-10 renal; 10 µM unless noted -70.3% | A498 renal 3.51% | CCRF-CEM leukemia 1.24% | MOLT-4 leukemia -19.9% | RPMI-8226 leukemia 7.31%
inactive: SK-MEL-2 melanoma 56.8% | EKVX NSCLC 46.9% | SN12C renal; 10 µM unless noted 34.2% | UO-31 renal 19.3% | ACHN renal 36.4% | CAKI-1 renal 16.5% | OVCAR-5 ovarian 53.2% | OVCAR-4 ovarian 78.3% | SK-OV-3 ovarian 37.9% | IGROV1 ovarian 21.3% | HS 578T breast 33.7% | NCI/ADR-RES ovarian 90%

Nc1nc(N)c2nc(CNc3ccc(C(=O)NC(CCC(=O)O)C(=O)O)cc3)cnc2n1 (stereo not drawn)
inactive: SK-MEL-2 melanoma 60.1% and 58.9% | SN12C renal; 10 µM unless noted 25.6% and 14.7% | UO-31 renal 13.6% and 31.4% | TK-10 renal; 10 µM unless noted 54% and 48.1% | ACHN renal 19.4% | CAKI-1 renal 25.9% and 21.9% | A498 renal 45.4% and 85.7% | CCRF-CEM leukemia 22.6% and 29.9% | MOLT-4 leukemia 25.8% and 31.5% | SR leukemia 15.1% and 40.2% | RPMI-8226 leukemia 60.7% and 55% | OVCAR-8 ovarian 31.7% and 34.9% | OVCAR-5 ovarian 31.9% | OVCAR-4 ovarian 58.8% and 49.1% | IGROV1 ovarian 36.9% and 34.9% | HS 578T breast 90.5% | NCI/ADR-RES ovarian 25.8% and 20.3%
